Hits are enriched below; roughly 8% of the tested compounds scored in any of these assays.
KB-V1 MDR tox = qHTS assay for MDR1-selective chemotherapeutics: Primary screen using the drug-selected MDR subline cells KB-V1; KB-V1 MDR cells viability, CellTiter-Glo, 72 h; Potency, µM (titrated, usually from 46.1 µM), actives largely listed as cytotoxic; 400,000 compounds, 3.4% hits; AID 1347076, 2019; also: % is scaled to controls: 0 for no effect and ±100 for the full control effect; nearly all actives have a fitted effect of over 60% in size
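Compound-treated KB-V1 multidrug-resistant cells, 72 h, 37 degrees C; viability by CellTiter-Glo. Fitted qHTS curves give the values.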
SW480 rereplic = A quantitative high throughput screen for small molecules that induce DNA re-replication in SW480 colon adenocarcinoma cells. AID 624297, 2012. Potency, µM (doses to about 46.1 µM), without a hit: at the top dose re-replication activation, actives largely listed as activators. 340,000 compounds, 1.8% hits. SW480 DNA re-replication, Hoechst DNA content imaging, 48 h; also: % of control where 0% means no effect; nearly all actives have a fitted effect of over 55% in size
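Hoechst fluorescence of nuclei (405 nm excitation, 500-530 nm emission) measured by plate-scanning imager after 48 hr compound exposure at 37 C; re-replication scored as increased number of nuclei with elevated intensity.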
HT1080-NT tox = qHTS for induction of synthetic lethality in tumor cells producing 2HG: qHTS for the HT-1080-NT fibrosarcoma cell line; HT-1080-NT fibrosarcoma viability, CellTiter-Glo ATP luminescence, 48 h; Potency, µM (highest dose often 46.1 µM), inactives show at the highest dose activity, negative = less viability, usual class: cytotoxic; 360,000 compounds, 1.6% hits; AID 686970, 2013;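 also: NT is the 2HG producing partner of a matched IDH1 knockdown line; 0% = DMSO-treated cells and -100% = media-only wells without cells; nearly all actives have a fitted effect of over 55% in size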
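A 48-hour cytotoxicity screen used HT-1080-NT cells plated 2 hours before compound delivery. ATP-based CellTiter-Glo luminescence measured viability, normalized to DMSO and no-cell controls.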
HT1080 IDH1KD tx = qHTS for induction of synthetic lethality in tumor cells producing 2HG: qHTS for the HT-1080-IDH1KD cell line; HT-1080 IDH1 knockdown viability, ATP luminescence, 48 h; Potency, µM (highest dose often 46.1 µM), without a hit: at the highest dose activity, negative = toxicity, hits mostly cytotoxic; 360,000 compounds, 2% hits; AID 686971, 2013;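 also: 0% = DMSO wells and -100% = cell-free medium wells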
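Knockdown cells (IDH1KD HT-1080) received compounds 2 h after plating at 750 cells/well and were kept 48 h at 37 °C in 5% FBS RPMI. A CellTiter-Glo luminescence read gave % activity for curve fitting.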
MCF10A rerep = A quantitative high throughput screen for small molecules that induce DNA re-replication in MCF 10a normal breast cells; MCF 10A DNA re-replication, Hoechst nuclear intensity, 48 h; Potency, µM (series often up to 46.1 µM), for inactives: at the highest dose activity, positive = re-replication, hits mostly activators; 350,000 compounds, 2.9% hits; AID 624296, 2012; also: % of control where 0% means no effect; nearly all actives have a fitted effect of over 50% in size
KB-3-1 cytotox = qHTS assay for MDR1-selective chemotherapeutics: Primary screen using the parental adenocarcinoma cell KB-3-1 | KB-3-1 viability, CellTiter-Glo ATP luminescence, 72 h | Potency, µM (highest dose often 46.1 µM), most hits filed as cytotoxic | 400,000 compounds, 1.4% hits | AID 1347075, 2019; also: % is scaled to controls: 0 for no effect and ±100 for the full control effect; nearly all actives have a fitted effect of over 60% in size
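Using CellTiter-Glo luminescence, growth of non-resistant KB-3-1 adenocarcinoma cells is assessed 72 h after pin-tool compound addition at 37 °C. Normalized responses across the concentration series yield fitted curves.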
* = called active by the depositor; i = inactive; ? = inconclusive; . = not tested or not shown; ! = repeats disagree; [ ] = dose if it differs, or a comment. Calls follow the shape of the dose curve; as a rule, active = well fitted curve in the direction sought with a large enough effect; inconclusive = small, poorly fitted or top-dose-only effect, or another doubt; inactive = no such curve, though single readings can be large; an effect the other way counts as inactive or inconclusive. Potency is read from the fitted curve at half-maximal effect.

SMILES	KB-V1 MDR tox	SW480 rereplic	HT1080-NT tox	HT1080 IDH1KD tx	MCF10A rerep	KB-3-1 cytotox
CCOC(=O)c1cn(-c2ccccc2)nc1-c1ccncc1	18µM*	-2%	0%	0%	3%	?
CCOc1cc(CNCc2ccccc2)ccc1OCc1ccc(Cl)cc1	i	15µM*	15µM*	?	?	?
CCOC(=O)C1=C(C)N(c2ccccc2)C(=O)/C1=C\c1cccs1	18µM*	3%	-1%	5%	0%	i
Nc1nc(NCCO)nc(N2CCCCCC2)c1[N+](=O)[O-]	i	4%	3%	-6%	6%	i
CCOC(=O)N1CCN(c2ncnc3c2[nH]c2ccc(OC)cc23)CC1	15µM*	0%	-8%	-20%	6%	i
CC(=O)NC(=S)Nc1ccc(S(=O)(=O)N(C)Cc2ccccc2)cc1	?	17%	-28%	?	?	i
CCCCc1c(-c2ccccc2OC)ncn1CCc1ccc(Cl)cc1	12µM*	.	?	?	.	?
CCn1cc(C(=O)NCCc2ccc(OC)c(OC)c2)c(=O)c2cc(S(=O)(=O)N3CCC(C)CC3)ccc21	i	.	.	.	.	i
c1ccc(C2=NNC(=NC3CC3)SC2)cc1	i	-1%	?	18µM*	-9%	?
COc1ccc(-c2ccc(=O)n(CC(=O)NC3CCc4ccccc43)n2)cc1OC (centres undefined)	?	-24%	11%	9%	-10%	i
CCCNC(=O)c1ccc2c(c1)C1C3CCC(C3)C1C(c1ccccc1)N2 (centres undefined)	21µM*	16%	-16%	-22%	?	?
Cc1ccc(NC(=O)N2CCN(C/C=C/c3ccccc3)CC2)cc1	i	-10%	5%	-1%	3%	i
COc1ccc2c(c1)c1c(c(=O)n(Cc3ccccc3)c(=O)n1Cc1ccccc1)n2C	i	.	.	.	.	i
NC(Cc1ccc(F)cc1)c1csc(Nc2ccc(S(N)(=O)=O)cc2)n1 (centres undefined)	i	.	?	-20%	.	i
N#CC1=C2SCN(Cc3ccccc3)CN2C(=O)CC1c1ccccc1F (centres undefined)	i	-1%	-3%	-1%	14%	i
CCc1nnc(NC(=O)CSc2ccc(-c3nc4ccc(C)cc4[nH]3)cn2)s1	7.3µM*	0%	-1%	4%	?	i
COc1ccc2c(c1)cc1c(=O)n(CC(=O)NCc3ccco3)nc(C)n12	i	.	.	.	.	i
Clc1ccccc1OCCn1cnc2ccccc21	21µM*	-5%	9%	3%	-9%	i
Cn1c(CNc2ccc(Cl)cc2)nc2ccccc21	21µM*	-5%	-17%	-2%[9.24 µM]	2%	i
CCn1c(=O)cc(OCC(=O)N2CCN(c3ccc(C)cc3)C(C)C2)c2ccccc21 (centres undefined)	i	.	.	.	.	i
CN(C)c1ccc(CNC(=O)CN2C(=O)CCn3nc(-c4cn(C)c5ccccc45)cc32)cc1	i	.	.	.	.	i
CCOc1ccc(NC(=O)Cn2c(=O)n(-c3ccc(C)cc3)c(=O)c3cc(OC)c(OC)cc32)cc1	i	.	.	.	.	i
Cc1ccc2oc(C(=O)N(C)Cc3ccc(C)o3)c(C)c2c1	i	?	-13%	0%	23µM*	i
CCOCCCNCc1cc(Br)ccc1OCc1ccccc1	?	10%	4%	10%	4%	?
CCC1=Nc2cc(C(=O)NC3CCCC3)ccc2Sc2ccc(Cl)cc21	2.9µM*	.	.	.	.	5.8µM*
SMILES	KB-V1 MDR tox	SW480 rereplic	HT1080-NT tox	HT1080 IDH1KD tx	MCF10A rerep	KB-3-1 cytotox
OCc1cnc(SCc2cccc(F)c2)n1Cc1ccc(F)cc1	i	.	.	.	.	i
O=C(O)CCCCCCCCc1cn(Cc2ccc(C(=O)c3ccccc3)cc2)nn1	9.2µM*!	5.8µM*	3.7µM*	4.6µM*	?	4.6µM*!
Cc1ccc(C)c(NC(=O)Cn2c(=O)n(Cc3ccco3)c(=O)c3oc4ccccc4c32)c1	i	.	.	.	.	i
CC(C)(C)c1ccc(S(=O)(=O)Nc2ccccn2)cc1	i	-4%	14%	0%	4%	i
COC(=O)c1cccc(Nc2nc(-c3cccnc3)nc3ccccc23)c1	?	1%	-10%	-12%	?	i
c1ccc2nc(-c3nc4ccccc4[nH]3)ccc2c1	?	1%[9.22 µM]	26µM*	13µM*	6%	?
Cc1ccc(O)c(Nc2c3ccccc3nc3ccccc23)c1	i	?	23µM*	16µM*	?	i
COc1ccc(NC(=O)c2cc3ccccc3oc2=O)cc1	i	.	12%	10%	.	i
CCn1c(C(=O)N2CCCC(C(=O)O)C2)cc2sccc21 (centres undefined)	i	9%	-5%	-4%	2%	i
CCCCCn1c(CN2CCN(C(=O)OCC)CC2)nc2c1c(=O)n(C)c(=O)n2C	i	1%	1%	4%	-2%	i
Cc1ccc(S(=O)(=O)O/N=C2\CCCc3ccccc32)cc1	i	-5%[9.22 µM]	-1%	2%	?	i
CC1(C)CC(N2CCN(c3ccccc3)CC2)=CC(=[N+]2CCCC2)C1	i	3%	1.1µM*	14µM*	2%	12µM*
Cc1cccc(NC(=O)CSc2nc(-c3cccs3)cc(C(F)(F)F)c2C#N)c1C	i	.	.	.	.	i
COCCCn1c(C2CCCCC2)nc2oc3cc(OC)ccc3c(=O)c2c1=O	23µM*	6%	9%	15%	12%	?
C=C(C)CSc1cc(C)nc2c(-c3ccccc3)c(C)nn12	6.5µM*	0%	?	-26%	16%	?
Fc1c(F)c(F)c(/C=N/NC(=S)Nc2cccnc2)c(F)c1F	i	?	?	16µM*	11µM*	i
